# From PubChem BioAssay (NCI)
# Compounds without any hit were thinned out: in the full panel of roughly 83,000, 20% have a hit.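 Assay: single dose, 48 h. Readout: percent growth (0 = no net growth; negative = cell death). Active: <10.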 A number with no mark means an inactive call. The source made the active and inactive calls.
# System: MDA-MB-468 breast
# Assay: NCI-60 one-dose screen, 48 h (100 = growth as untreated, 0 = no growth, -100 = all killed)
# Conditions: 10 µM unless noted
row,SMILES,growth
1,Oc1cccnc1CN1CCCC1,104%
2,Oc1ccc2ccccc2c1CN1CCOCC1,123%
3,COc1ccc(NC2=C(Cl)C(=O)C(C)=C(C)C2=O)cc1,-38.4% (active)
4,NS(=O)(=O)c1ccc(CCNC(=O)/C=C/c2ccc(Cl)cc2)cc1,103%
5,C=C1C(=O)O[C@H]2[C@H]1CC/C(C(=O)NCCOCCOCC(=O)Nc1ccc(OC)c(C(N)=O)c1O)=C\CC[C@@]1(C)O[C@@H]21,77.8%
6,COc1cc(-c2cc(-c3nc4cc(Cl)c(Cl)cc4[nH]3)[nH]n2)cc(OC)c1OC,51.7%
7,C=C1C(=O)O[C@H]2[C@H]1CC/C(COC(=O)N[C@H]1C[C@H](O[C@H]3C[C@](O)(C(=O)CO)Cc4c(O)c5c(c(O)c43)C(=O)c3c(OC)cccc3C5=O)O[C@@H](C)[C@H]1O)=C\CC[C@@]1(C)O[C@@H]21,-55.9% (active)
8,O=C(c1c[nH]c2ccccc12)c1n[nH]c(=S)n1-c1cccc(Br)c1,98.7%
9,NCCN1CCNCC1,95.2%
10,Cn1ccnc1C(=O)/C=C/c1ccc(NC(=O)c2ccc(F)cc2)cc1,11.8%
11,Cc1nc2ccccc2n1C(=O)C[C@@H]1NC(=S)NC1=O,95.7%
12,NC(N)=Nc1ccc(Oc2cccc(NC(N)=Nc3ccc(Cl)c(C(F)(F)F)c3)c2)cc1,10.1%
13,Nc1nc(SCC#CCCl)c2[nH]cnc2n1,-6.97% (active)
14,CC(=O)c1cc(-c2ccccc2N)n(-c2ccc3c(c2)OCO3)c1C,30.5%
15,COc1ccc(C2CC(c3ccc(OC)c(OC)c3)=NN2C(=O)c2cc(OC)c(OC)c(OC)c2)c(OC)c1 (stereo not given),53.6%
16,COc1ccc(OC)c(Nc2nc3nonc3nc2Nc2cccc(Br)c2)c1,0.0908% (active)
17,CCCS(=O)(=O)c1nc(NC2CC2)cc(-c2ccc3c(ccn3C3CC(C)(C)NC(C)(C)C3)c2)n1,-72.4% (active)
18,CCCCCCCC/C=C\CCCCCCCCOc1cccc(CC(=O)NCC[N+]2(C)CCCCC2)c1,52.6%
19,COc1ccc(NC(=O)c2sc3nc(C)c(C(=O)/C=C/c4cccc(OC)c4)cc3c2N)cc1,27.9%
20,O=C(/C=C/c1c(Cl)nc2sccn12)c1nccs1,75.7%

row,SMILES,growth
1,CCOC(=O)CC(C)=N,92.8%
2,Cc1ccc(S(=O)(=O)n2cc(C(=O)C(=O)N3CCOCC3)c3ccccc32)cc1,90.4%
3,N#Cc1c(-c2ccc(C(F)(F)F)cc2)c(F)c(NCCC2CCC(O)C2)n2c1nc1ccccc12 (stereo not given),64.2%
4,Cc1ccc(C(C)C)cc1C(=O)C[n+]1ccccc1,107%
5,COc1ccc(C2=NN(C(=O)c3cc(OC)c(OC)c(OC)c3)C(c3ccc(C#N)cc3)C2)cc1OC (stereo not given),-25.8% (active)
6,NC(CS/C(Cl)=C/Cl)C(=O)O (stereo not given),-38.5% (active)
7,CCOc1ccc2nc(C)cc(Nc3ccc(Br)cc3)c2c1,100%
8,O=S(=O)(NCCCNc1cc(-c2cn(-c3ccccc3)nc2-c2cccc(O)c2)ccn1)c1cccc(F)c1,7.62% (active)
9,CCO/C=N/NC(=O)c1ccncc1,107%
10,CCOC(=O)Nc1ccc(-c2ccc3c(c2)NC(=O)/C3=C\c2ccc[nH]2)cc1,-8.48% (active)
11,CS(=O)(=O)c1nccc(-c2c(-c3cccc(OCc4ccc(F)cc4)c3)nc3sccn23)n1,-63.6% (active)
12,COc1ccc(/C=C2\COc3ccc(O)cc3C2=O)c(OC)c1,-1.02% (active)
13,Cc1ccc(/C=C2\CN(C(=O)CCN3CCC(=NO)CC3)C/C(=C\c3ccc(C)cc3)C2=O)cc1,-54.2% (active)
14,OCCN1CCN(CCCN2c3ccccc3Sc3ccc(Cl)cc32)CC1,25.3%
15,O=C(NC1CC(F)C1)c1cc2cccnc2n1-c1ccc(Cl)c(Cl)c1 (stereo not given),101%
16,Clc1ccc(Nc2nnc(-c3ccc4c(c3)OCO4)o2)cc1,106%
17,N/C(=N\N=C\c1cc2ccccc2s1)N/N=C/c1cc2ccccc2s1,122%
18,NS(=O)(=O)c1cccc(Nc2nc(SCC(=O)c3ccc(Cl)cc3)nc3ccccc23)c1,80.1%
19,CCOC(=O)c1ccc2c(c1)nc(/C=C/c1ccc(Cl)cc1)n2-c1cc(C(C)(C)C)[nH]n1,58.8%
20,COc1ccc(/C=N/NC(=O)CSc2nc(-c3cnccn3)cc(-c3cccs3)c2C#N)cc1OC,65.3%
